This is one part of a sample in which hits are shown more often than they occur.
Pf Dd2 inh: blocks in vitro growth of P. falciparum Dd2; P. falciparum Dd2 growth, SYBR Green, 72 h; Potency, µM (top dose mostly 28.9 µM), hits mostly inhibitors; actives 4.3% (n = 120,000); AID 1347417; active = well fitted inhibition curve with a large enough effect; also: nearly all actives have a fitted effect of over 65% in size
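Infected erythrocytes (Dd2, 0.3% parasitemia, 2.5% hematocrit final) are added to compound in RPMI-1640/Albumax II medium, grown 72 h at 37C in low oxygen, then lysed with saponin/Triton-X containing SYBR Green and read by fluorescence.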
Large screens that a line does not name were inactive; ! = a repeat was not active.

COCCN1CCCN(C(=O)c2ccoc2)c2ccccc21	none
O=C1OCC2(CCN([S+](=O)([O-])c3ccccc3)C2)N1CCN1CCOCC1 (stereo not drawn)	none
O=C(c1nccc2ccccc12)N1CCC(n2cc(-c3nc(-c4ccccc4)no3)nn2)C1 (stereo not drawn)	none
CCOCCOc1ccccc1C(=O)N1CC[C@@](O)(COC)C(C)(C)C1	none
CC(C)C[C@@H]1N[C@H](C(=O)NCc2ccco2)Cc2cn(Cc3nccn3C)c3cccc1c23	none
CC(C)N1CCN(C(=O)c2ccc3c(c2)C(O)CCCCCN3C)CC1 (stereo not drawn)	none
CCOC(=O)c1ccc(NC(=O)CCc2c(C)nc3cc(-c4ccc(OC)cc4OC)nn3c2C)cc1	Pf Dd2 inh 5µM
CC(C)[C@@H]1CN(C(=O)c2cccc(Cn3cccn3)c2)C[C@H]1NC(=O)N(C)C	none
CS(=O)(=O)c1ncc(N(Cc2ccccc2)Cc2ccco2)c(C(=O)Nc2cccc(C(F)(F)F)c2)n1	Pf Dd2 inh 6.3µM
Cc1ccc(C2Cn3nnc(C(=O)N4CCN(C(=O)c5cc(Cl)ccc5F)CC4)c3CO2)cc1 (stereo not drawn)	none
Cc1ccccc1C(=O)Nc1ccc2nc(SCCOc3ccccc3)sc2c1	none
Cc1ccc(-n2nc(C)c([C@@H]3C=C[C@@H](NC(=O)c4cccs4)C3)c2C)cc1Cl	Pf Dd2 inh 11.2µM
COc1ccc(C(=O)N2CCc3ccc(C(=O)NCc4ccccc4C)cc32)cc1	none
COc1cccc(N2C(=O)NC(=NC3CCCCC3)C23CCN(C(=O)OCc2ccccc2)C3)c1 (stereo not drawn)	none
CC(=O)C1=C(c2ccc(Cl)c(Cl)c2)N(C(C)=O)n2c(nnc2-c2ccccc2)S1	none
CCCn1cc(S(=O)(=O)c2ccc(CC)cc2)c(=O)c2cc(F)c(N3CCN(C)CC3)cc21	Pf Dd2 inh 7.1µM
O=C1Nc2ccccc2CN(Cc2ccncc2)C12CCNCC2	none
Cc1cccc(-c2ccc3c(c2)C(=O)N2CC[C@H](N)[C@H]2C(=O)N3)c1C	none
CCCC(O)c1nc2ccccc2n1CCCOc1ccc(Cl)cc1 (stereo not drawn)	Pf Dd2 inh 5.01µM
CCCCC(=O)OC1=C(C(=O)c2ccccc2)N(CCC)S(=O)(=O)c2ccccc21	none
Cc1ccc(C(=O)N2C[C@@H](CO)[C@H](c3ccncc3)C2)nc1	none
COC(=O)[C@@H]1Cc2ncn(Cc3ccc(OC)cc3)c2CN1C(=O)c1ccc(F)cc1	none
CC(C)c1noc(-c2cn(C3CCN(C(=O)c4ccsc4)CC3)nn2)n1	none
Cc1cccc(N2CCN(C(=O)C3CCN(C(=O)C4CC4)CC3)CC2)n1	none
COc1ccc(-c2noc(C(=O)N3CCC3)c2[C@H](C)O)cc1	none
O=C(C[C@@H]1O[C@H](CNS(=O)(=O)c2ccc(Cl)cc2)[C@@H](O)[C@H]1O)NC1CC1	none
CCc1ccc(C2CC(=O)Nc3c2c(C)nn3-c2nc(C)cc(C)n2)cc1 (stereo not drawn)	Pf Dd2 inh 11.2µM
Cc1cccc(CN2CCNc3cc(-c4ccnc(C)c4)ncc3C2)c1	none
COc1cccc(CN2Cc3nc(Oc4ccccc4)ccc3OCC2=O)c1	none
COc1ccc(C(=O)NC2CCN(c3cc(-c4ccccc4)[nH]n3)CC2)cc1	none
C[C@H]1[C@@H]2[C@@H](O)C([C@H](C)C(=O)NCc3ccco3)CC[C@@]2(C)CC[C@@H]1NC(=O)c1cncnc1 (stereo partly drawn)	none
COc1ccc(-c2cc3c(ccn3C)c(C(=O)NCc3c(C)cc(C)[nH]c3=O)n2)cc1	none
O=C(c1cnccn1)N1CCC2(CN[S+](=O)([O-])c3cnccc3O2)C1 (stereo not drawn)	none
CCOC(=O)c1ccc2c(c1)N(CC(=O)Nc1cc(F)ccc1F)C(=O)c1ccccc1S2	none
CCOc1ccc(-c2cc3nc(C4CCN(C(=O)OC(C)(C)C)CC4)c(C(=O)Nc4cc(OC)ccc4OC)cn3n2)cc1	Pf Dd2 inh 4µM
COC[C@@]12CC[C@@H](N3CCOCC3)C[C@H]1CCN(c1nccc(NC(C)C)n1)C2	none
COCCNC(=O)[C@@H]1C[C@H](Oc2ccccc2)CN1C(=O)CCc1c(C)nn(C)c1C	none
COCCN1C(=O)c2ccccc2C(C(=O)Nc2cc(OC)ccc2OC)C12CCCC2 (stereo not drawn)	none
CCCCNC(=O)C1c2ccccc2C(=O)N(Cc2ccccc2)C12CCCC2 (stereo not drawn)	none
Fc1ccc(-c2ccc3ncc(Nc4ccccn4)n3n2)cc1	Pf Dd2 inh 5.62µM
CCCNC(=O)[C@H]1CCC[C@H]1NC(=O)c1ccc(OC)cc1	none
CCOCc1nc(C2CCCN(C(=O)Cc3ccc(C)cc3)C2)no1 (stereo not drawn)	none
COc1ncccc1-c1cc2c(ccn2CC2CCN(C)CC2)c(N2CCOCC2)n1	Pf Dd2 inh 8.91µM
CN(C)C[C@H]1O[C@@H](CO)[C@@H](O)[C@H]1N1CCN(c2cccc(C(F)(F)F)c2)CC1	none
CCOCCN1C(=O)COC[C@@H]1[C@H](O)c1ccc(NC(=O)COc2ccccc2)cc1	none
O=C(Nc1cccc(F)c1)C1(CCO)CC12CCOCC2 (stereo not drawn)	none
Cc1nn(-c2ccc(C(C)(C)C)cc2)c(C)c1[C@@H]1C=C[C@@H](NC(=O)Nc2ccccc2)C1	none
Cc1cc(F)ccc1NC(=O)c1ccc2nc(Cc3ccccc3)oc2c1	none
O=C1C(N2CCN(S(=O)(=O)Cc3cccc(Cl)c3)CC2)CCN1Cc1cccnc1 (stereo not drawn)	none
CC(c1cccs1)N(C)Cc1cccn1C (stereo not drawn)	none
Cn1cnc(S(=O)(=O)N2CCCC(C(=O)NCCCN3CCCCCC3)CCNC(=O)CC2)c1 (stereo not drawn)	none
CC(C)CNC(=O)C1c2ccccc2C(=O)N(C2CCCC2)C12CCCC2 (stereo not drawn)	none
CC(C)NC(=O)C[C@@H]1c2nc(NC(=O)c3c(F)cccc3F)sc2C[C@@H]2[C@](C)(CO)[C@H](O)CC[C@]21C	none
Cc1cc2nn(-c3ccccc3)nc2cc1NC(=O)c1cccc2c(Cl)cccc12	none
COCC1CN(C)CC12CCN(Cc1ccc(F)c(Cl)c1)CC2 (stereo not drawn)	Pf Dd2 inh 5µM
O=C(NCc1nc(-c2ccncc2)n[nH]1)C1CCCN(C2CCCC2)C1 (stereo not drawn)	none
CCn1cc(S(=O)(=O)c2cc(C)cc(C)c2)c(=O)c2cc(F)c(N3CCC(C)CC3)cc21	none
CCOc1ccccc1CN1CCc2nc(N(C)C)[nH]c(=O)c2CC1	none
O=C(C1CC1)N1CCC(OC2CCN(Cc3cccnc3)CC2)CC1	none
O=C(c1ccoc1)N1CCC(n2cc(-c3nc(C4CC4)no3)nn2)C1 (stereo not drawn)	none
CC(CCc1ccccc1)NC(=O)Cn1cccc1-c1nc(-c2ccc3c(c2)OCO3)no1 (stereo not drawn)	none
CN(Cc1nc(C2CC2)no1)C(=O)c1cc(Cn2ccc3ccccc32)[nH]n1	none
Cc1ccc(CNC(=O)c2noc(-c3ccc(C)cc3)n2)cc1	none
CC1=C[C@@H](CN2CCN(c3ccccn3)CC2)[C@H](C(C)C)C[C@H]1Cc1nnc(-c2ccc([N+](=O)[O-])cc2)o1	Pf Dd2 inh 3.5µM
O[C@]12CCNC[C@H]1CN(Cc1cccc(-c3ccccc3)c1)CC2	Pf Dd2 inh 8.9µM
Cc1n[nH]c(C)c1CNC(=O)C1CCCN(C2CCN(C(=O)C3CC3)CC2)C1 (stereo not drawn)	none
Cn1ccc(NC(=O)[C@@H]2C[C@@H](c3ccc(F)cc3)N(Cc3ccccc3)C2)n1	Pf Dd2 inh 13µM
